# Results: PubChem BioAssay (NCATS)
# Records with an inconclusive call do not appear. Activity calls are given as the source filed them. Calls follow the shape of the dose curve; as a rule, active = well fitted cell-killing curve with a large enough effect; inconclusive = small, poorly fitted or top-dose-only effect; inactive = flat fitted curve, though single readings scatter.
# Assay: Cell Viability - LYMP2-010 (AID 981); also: nearly all actives have a fitted effect of over 55% in size
# Conditions: LYMP2-010 lymphoblastoid cell viability, qHTS; series mostly up to 92.2 µM; activity, negative = cytotoxicity: at the top concentration
# Source text: NIH Chemical Genomics Center [NCGC]
# NIH Molecular Libraries Screening Centers Network [MLSCN]
# National Institutes of Environmental Health Sciences [NIEHS]
# National Toxicology Program [NTP]
# We have developed a 1536-well cell-based assay for quantitative high throughput screening (qHTS) against a number of cell lines to determine in vitro cytotoxicity of small molecules. This particular assay uses a human lymphoblastoid cell line (LYMP2-010) purchased from Coriell Institute for Medical Research.
# NCGC Assay Protocol Summary:
# The CellTiter-Glo luminescent cell viability assay (Promega) is a homogeneous method to measure the number of viable cells in culture. The end point readout of this assay is based on quantitation of intracellular ATP, an indicator of metabolic activity, using the luciferase reaction. Luciferase catalyzes the oxidation of beetle Luciferin to oxyluciferin and light in the presence of ATP. The luminescent signal is proportional to amount of ATP present.
# Using the CellTiter-Glo luminescent cell viability assay, the amount of cellular ATP was measured in the lymphoblastoid cell line with complete culture medium following compound treatment for 24 hours. The assay was performed in opaque white Kalypsys 1536-well plates. In the screen, tetraoctylammonium bromide was used as positive control. Library compounds were measured for their ability to cause acute toxicity in the cell line, as reflected by a decrease in intracellular ATP levels, in a concentration-dependent manner. […] AC50 values were determined from concentration-response data modeled with the standard Hill equation.
# qHTS protocol for CellTiter Glo lymphoblastoid cellular assay
# [Step] [Parameter] [Value] [Description]
# 1. Reagent; 5 uL; 2500 lymphoblastoid cells/well
# 2. Time; 5 hr; 37 C incubation
# 4. Controls; 23 nL; Tetraoctylammonium bromide 6.4pM to 92 uM
# 5. Time; 24 hr; 37 C incubation
# 6. Reagent; 5 uL; CellTiter Glo reagent
# 7. Time; 30 min; Room Temperature
# 8. Detection; Luminescence; Viewlux plate reader
# Keywords: cell viability, cytotoxicity, lymphoblastoid cell line, luminescence, NTPHTS, NTPHTS_NCGC, NIEHS, DSSTox, MLSMR, MLSCN, NIH Roadmap, qHTS, NCGC
# % is scaled to controls: 0 for no effect and ±100 for the full control effect.
row,Compound,"activity, negative = cytotoxicity"
1,O=[N+]([O-])c1cccc(C(F)(F)F)c1,-5.89% (inactive)
2,Cc1c(N)cccc1N,-5.56% (inactive)
3,Cc1cc(C)cc(O)c1,-17.1% (inactive)
4,CCCCCCCCN,-17% (inactive)
5,C=CCCCCCC,1.09% (inactive)
6,CC/C=C/C#N,-10.4% (inactive)
7,CSc1ccc(C=O)cc1,-4.37% (inactive)
8,S=C([S-])NCCNC(=S)[S-].[Zn+2],-13.8% (inactive)
9,C=CC(=O)OCCCC,-11% (inactive)
10,C=Cc1ccccc1C=C,-10.5% (inactive)
11,O=C1CCCCC1,2.59% (inactive)
12,CCOCCO,-10.9% (inactive)
13,O=C(O)c1cccc(Cl)c1Cl,3.7% (inactive)
14,Cc1cccc(C(=O)O)c1,-4.05% (inactive)
15,CC(C)=CCC/C(C)=C/C=O,-15.4% (inactive)
16,Nc1ccc(Cl)cc1[N+](=O)[O-],-4.97% (inactive)
17,CC(C)CCOC(=O)/C=C/c1ccccc1,-9.78% (inactive)
18,Nc1ccccc1[N+](=O)[O-],4.13% (inactive)
19,CCCCCNCCCCC,-6.53% (inactive)
20,CCCC(Cl)CCCC(Cl)CCC(Cl)CCC(Cl)CCC(Cl)CCCC(Cl)CCC (stereo not given),-9.28% (inactive)

row,Compound,"activity, negative = cytotoxicity"
1,CCN(CC)c1cccc(O)c1,-4.42% (inactive)
2,CC(C)(c1cc(Br)c(OCC(Br)CBr)c(Br)c1)c1cc(Br)c(OCC(Br)CBr)c(Br)c1 (stereo not given),-18.1% (inactive)
3,O=C(O)/C=C/C(=O)O,-1.26% (inactive)
4,O=Cc1ccc(C(=O)O)cc1,-8.86% (inactive)
5,N#CC1(O)CCCCC1,-9.66% (inactive)
6,CCOc1ccccc1N,-4.3% (inactive)
7,Cc1ccc(CO)cc1,-0.631% (inactive)
8,CCCCC=O,-11.3% (inactive)
9,Cc1ccccc1C(=O)O,-3.68% (inactive)
10,O=C(O)CNC(=O)c1ccc([N+](=O)[O-])cc1,-6.19% (inactive)
11,C=CC(=O)NC(C)C,-9.18% (inactive)
12,C1CCOC1,-6.07% (inactive)
13,CCCCOCCOCCSC#N,6.34% (inactive)
14,O=Cc1cccc(Br)c1,-8.33% (inactive)
15,Cc1ccc(C)c(N)c1,-13.3% (inactive)
16,CO[Si](CCCNCCC[Si](OC)(OC)OC)(OC)OC,-0.952% (inactive)
17,Cc1ccc2nc(-c3ccc(N)cc3)sc2c1S(=O)(=O)O,-8.7% (inactive)
18,O=[N+]([O-])c1cccc(Cl)c1,-19.8% (inactive)
19,CCC(C)(C)OC,-17.6% (inactive)
20,CNC(=O)c1ccccc1,3.88% (inactive)
